# Screens deposited in PubChem BioAssay by National Center for Advancing Translational Sciences (NCATS).
# Only some compounds are listed: those with a hit (about 21% of all), similar ones and a draw of the others.
# Shiga toxin inh: Shiga toxin inhibition; AID 2315; inhibition, % at 38.7 µM; Vero cells, Shiga toxin protein synthesis inhibition reporter; 290,000 compounds, 9.2% hits; in the data active = inhibition mostly above about 28%, no sharp cut-off; inactive = mostly below about 43%; also: 0% is about no effect
# CHX counter: counter-screen hit for Shiga toxin inhibitors, cycloheximide; cell reporter, cycloheximide protein synthesis inhibition counterscreen; max response, %; 300,000 compounds, 12% hits; in the data active = max response mostly above about 13%, no sharp cut-off; inactive = mostly below about 14%; also: read at 38.3 µM for the half of the compounds with a filed dose; 0% is about no effect
# HCMV antiviral: blocks human cytomegalovirus replication; HFF cells, HCMV-luciferase reporter, 72 h; active compounds read low; activity change, negative = inhibition, % at 57.5 µM; 410,000 compounds, 4.5% hits; in the data active = activity change below about -60%; inconclusive = no clear call, values can overlap the other calls; inactive = above about -39%; also: % is scaled to controls: 0 for no effect and ±100 for the full control effect
#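 HFF cells seeded 16 h at 37C, treated with compounds, infected with luciferase-reporter HCMV at MOI 1 PFU/cell; luciferase read at 72 h post infection, normalized to buffer-only and Salinomycin controls.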
# Pf growth 48h: P. falciparum growth inhibition at 48 hours (one generation) | 310,000 compounds, 5.9% hits | P. falciparum luciferase growth in erythrocytes, 48 h | Potency, µM (highest dose often 28.7 µM), inactives show at the highest dose activity change, negative = inhibition, usual class: inhibitors; also: potency is read from the fitted curve at half-maximal effect; % is scaled to controls: 0 for no effect and ±100 for the full control effect
#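 Parasite viability was followed by luminescence of a genomically integrated firefly luciferase. Cultures held 0.1% parasitemia at 2% hematocrit (final), incubated under 5% CO2 at 37 C.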
# Pf growth 96h: P. falciparum growth inhibition at 96 hour, primary screen for plastid delayed-death inhibitors; P. falciparum luciferase reporter growth, 96 h; Potency, µM (highest dose often 28.7 µM), inactives show at the top dose activity change, negative = inhibition, usual class: inhibitors; 320,000 compounds, 6.9% hits; AID 504834; also: potency is read from the fitted curve at half-maximal effect; % is scaled to controls: 0 for no effect and ±100 for the full control effect
#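 Parasite growth measured via integrated firefly luciferase reporter in P. falciparum. Infected erythrocytes at 2% hematocrit, 0.05% parasitemia final were treated 96 hours at 37 C under 5% CO2, and luminescence was read.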
# HCV inh: HCV inhibition | Potency, µM (highest dose often 41.8 µM), without a hit: at the highest dose activity change, negative = inhibition, hits mostly inhibitors | 340,000 compounds, 3.4% hits | Huh7.5.1 HCVcc-Cre infection, luciferase reporter, 44 h; also: potency is read from the fitted curve at half-maximal effect; % is scaled to controls: 0 for no effect and ±100 for the full control effect
#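 1,000 cells/well; 4 h culture; + compound; + HCVcc-Cre (~0.5 moi); 44 h; luciferase substrate, RT 15 min; read 15 sec.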
# * marks the source's active call; other numbers are inactive results; ? = inconclusive; · = no result shown; + = active, no number; [ ] = dose if it differs, or a comment. Unless noted, calls follow the shape of the dose curve; as a rule, active = well fitted inhibition curve with a large enough effect; inconclusive = small, poorly fitted or top-dose-only effect, or another doubt; inactive = no such curve, though single readings can be large or run the other way.
SMILES,Shiga toxin inh,CHX counter,HCMV antiviral,Pf growth 48h,Pf growth 96h,HCV inh
NC(=O)COC(=O)[C@H](Cc1c[nH]c2ccccc12)NC(=O)c1ccc(F)cc1,-5,-1,31,37%,26%,4%
O=C(Nc1ncc2c(n1)-c1ccccc1CC2)C1CC1,13,9,-7,?,?,?
CC(=O)Nc1ccc(C2(c3ccc(NC(C)=O)cc3)NC(=O)c3ccccc32)cc1,-8,2,22,1.3µM*,46%,16%
COc1cccc(-c2cc(=O)c3cc(NC(=O)c4ccc(N(C)C)cc4)ccc3[nH]2)c1,-13,-8,·,10µM*,13µM*,-4%
Cc1ccc(S(=O)(=O)N2CCN(C(=O)N3CCCCC3)CC2)c(C)c1,·,·,-17,·,·,·
O=C(c1ccc2c(c1)N(Cc1ccccc1F)C(=O)c1ccccc1S2=O)N1CCN(c2ccccc2)CC1 (stereo not drawn),·,·,-37,·,·,·
CC(C)Cn1c(SCC(=O)N2CCc3ccccc3C2)nc2cc(Cl)ccc2c1=O,-2,-3,-20,?,4.7µM*,-9%
O=C(O)c1ccccc1-c1ccc(C(F)(F)F)cc1,·,·,·,-14%,-5%,·
CCN1CCN(c2ccc(S(=O)(=O)N3CCOCC3)cc2NC(=O)c2ccc(OCC(C)C)cc2)CC1,·,·,-20,·,·,?
CCOc1ccc(NC(=O)Cn2cnc3nc4c(cc3c2=O)CCCC4)cc1,·,·,9,·,·,·
Cc1cc(C)c(C(=O)CN2C(=O)NC3(CCC(C)CC3)C2=O)cc1C (stereo not drawn),5,2,22,-2%,26%,-11%
COc1ccccc1C(=O)N/C(=C\c1ccccc1)C(=O)NC(Cc1ccccc1)C(=O)O (stereo not drawn),2,-3,4,-7%,47%,-1%
CCOc1ccc(CCNC(=O)C2CCN(S(=O)(=O)CC)CC2)cc1OCC,-11,-1,-9,50%,2.6µM*,-7%
COc1ccc(Br)cc1CN(C)CC(=O)NCCc1ccc(S(N)(=O)=O)cc1,-12,3,?,-20%,-10%,?
Cc1ccc(Cn2c(SCCN3CCCCC3)nc3c2c(=O)[nH]c(=O)n3C)cc1,-8,-4,?,-14%,3.7µM*,7%
CSCC[C@@H](C(=O)Nc1cccc(F)c1)N1Cc2ccccc2C1=O,·,·,-3,·,·,·
CC(C)(C)OC(=O)N(Cc1ccccc1)Cc1ccccc1OCc1cccc(NC(=O)c2ccccc2)c1,·,·,-34,·,·,?
COCCOC(=O)c1[nH]c2c(c1C)C(=O)CC(c1ccco1)C2 (stereo not drawn),-4,1,-67*,?,38%,?
COc1ccc(CC(=O)NC(=S)Nc2ccc(S(N)(=O)=O)cc2)cc1,-9,2,-14,-1%,-3%,-1%
O=C(NC1CCCCCCC1)c1ccc(Br)cc1,·,·,76,·,·,2%
COc1cccc(C(=O)NC(=O)Nc2cc(C)on2)c1,71*,56*,-9,339%,?,16%
Nc1ccc(SCc2nc3cccc4c3n2CCC4)cc1,55*,25*,140,38%,46%,-9%
CCOC(=O)O[C@]1(C(=O)COC(=O)CC)CC[C@@H]2[C@@H]3CCC4=CC(=O)C=C[C@@]4(C)[C@H]3[C@H](O)C[C@]21C,·,·,·,-2%[12.8 µM],3%[12.8 µM],·
Fc1ccc(-c2nc3ccccn3c2NCc2ccc3c(c2)OCO3)cc1,5,15,-11,8.3µM*,-1%,-11%
CCC(=O)Nc1cc(C(=O)OCC(=O)c2ccc(Cl)cc2Cl)ccc1C,-16,1,5,25%,138%,15%
SMILES,Shiga toxin inh,CHX counter,HCMV antiviral,Pf growth 48h,Pf growth 96h,HCV inh
Cc1ccc(CNC(=O)c2cc3c(=O)n4ccccc4nc3n(CC3CCCO3)c2=N)cc1 (stereo not drawn),-6,-4,·,2.6µM*,?,?
COc1cccc(CN(C)C(=O)CCc2nnc(-c3ccsc3)o2)c1,33,7,46,10µM*,?,7%
Cc1ccc2oc(C(=O)N(Cc3ccncc3)CC3CCCO3)c(C)c2c1 (stereo not drawn),54*,35*,145,?,25%,?
CC(C)c1onc(C(=O)NCc2ccc(F)cc2)c1[N+](=O)[O-],-5,-3,-20,?,?,-1%
O=C(COCc1ccccc1)N[C@@H]1c2ccccc2CC[C@@H]1OCc1ccccc1,·,·,-15,·,·,?
Cc1ccccc1C1c2[nH]c3ccccc3c2C[C@H]2C(=O)N(C3CCN(Cc4ccccc4)CC3)CC(=O)N12 (stereo partly drawn),-5,-3,39,3.3µM*,0.33µM*,·
CN1C(=O)CSc2ccc(NC(=O)Nc3ccccn3)cc21,39,50*,-16,·,39%,-19%
C#CCn1cccc(C(=O)Nc2ccc(OC)cc2)c1=O,46*,18*,38,61%,60%,-16%
CC(C)CC(NC(=O)CCl)c1ccccc1 (stereo not drawn),16,1,?,-11%,?,5%
CC(CCc1ccccc1)N1CCN(C)CC1 (stereo not drawn),-5,1,9,33%,?,-29%
Cc1ccc(C2C=NN(c3ccccc3)C2=O)cc1 (stereo not drawn),29*,18*,22,6.6µM*,?,7%
O=C(O)c1ccc(COc2ccc3c4c(c(=O)oc3c2)CCC4)o1,-15,-1,26,?,?,25%
Cc1c(NS(=O)(=O)c2cc(C(=O)N3CCCC(C)C3)ccc2Cl)c(=O)n(-c2ccccc2)n1C (stereo not drawn),·,·,?,·,·,7%
CC/C(=N\O)c1c(O)c2c(n(-c3ccccc3)c1=O)CCCC2,-12,-1,16,8%,19%,6%
CCc1nnc(NC(=O)CCC2CCCCC2)s1,·,·,35,·,·,10%
Cc1cccc(Cn2c(N3CCN(C)CC3)nc3c2c(=O)n(C)c(=O)n3C)c1,·,-1,15,7%,366%,10%
COc1ccc(-c2nnc(SCC(=O)NC(C)c3ccccc3)o2)cc1 (stereo not drawn),-6,-2,-5,1%,10µM*,-7%
Cc1cc(C)nc(NS(=O)(=O)c2ccc(NC(=O)C3COc4ccccc4O3)cc2)n1 (stereo not drawn),11,-5,-25,-1%,?,13%
CCOc1cc(C2C(C#N)=C(N)Oc3n[nH]c(CC)c32)ccc1OCCN1CCOCC1 (stereo not drawn),0,-2,-32,?,9.3µM*,1%
CCOC(=O)N1CCN(S(=O)(=O)c2ccc(C(=O)N(CCN(C)C)c3nc4ccc(CC)cc4s3)cc2)CC1,24,23*,-39,10%,?,1%
CCc1ccccc1NC(=O)Nc1nnc(N(C)Cc2ccccc2)s1,·,·,10,·,·,·
CCN(c1cccc(C)c1)S(=O)(=O)c1ccc2c(c1)CCN2C(C)=O,-3,-3,?,-16%,44%,11µM*
O=C(NCc1ccccc1Cl)C1CCN(c2cnccn2)CC1,20,-2,-3,-26%,?,-2%
CCOC(=O)c1cnc2cc(-c3ccc(C)cc3)nn2c1C,·,·,11,·,·,·
Cc1cccc(N2CCN(S(=O)(=O)c3ccc(S(=O)(=O)N4CCCC4)cc3)CC2)c1C,-5,-5,37,·,-9%,12%
CC1Oc2ccccc2C=C1/C=N/NC(=O)c1ccccc1O (stereo not drawn),+,43*,-31,3.7µM*,?,33%
CN(Cc1ccccc1)C(=O)c1ccco1,25,11,-14,17%,12µM*,7%
